Data reported in PubChem BioAssay AID1159580 (chemical genetic matrix, 2015).
Several values for one entry are separate records, joined by “and”; a condition that tells them apart may be missing. Equal entries are not always repeated. Out of some 5,500 compounds screened, about 2,000 (36%) were called active. Not shown: some 18% with an inconclusive outcome. Cut-off read from the data, not from the text of the source: active = normalized growth mostly below about 0.91 (no sharp cut-off); inconclusive = no clear call, values can overlap the other calls; inactive = mostly above about 0.92. This is one part of the list.

Test: chemical genetic growth profiling, strain panel (AID 1159580);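 note: tested at 20 µM; growth read once vehicle control cultures reached saturation at 30 °C; 1 = growth at the plate median or of vehicle wells; lower values mean less growth of the strain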
Details: S. cerevisiae deletion strains, growth OD

Measured: normalized growth

OC1(C(F)(F)F)CC(c2ccc3ccccc3c2)=NN1 (configuration not stated)
active: locus YAL013W, strain DEP1, stronger effect = lower value 0.205 | locus YAR019C, strain CDC15, stronger effect = lower value 0.155 | locus YBL105C, strain PKC1, stronger effect = lower value 0.336 | locus YBR135W, strain CKS1, stronger effect = lower value 0.263 | locus YBR136W, strain MEC1, stronger effect = lower value 0.339 | locus YBR160W, strain CDC28, stronger effect = lower value 0.367 | locus YBR229C, strain ROT2, stronger effect = lower value 0.223 | locus YCL061C, strain MRC1, stronger effect = lower value 0.19 | locus YDL017W, strain CDC7, stronger effect = lower value 0.373 | locus YDL028C, strain MPS1, stronger effect = lower value 0.402 | locus YDL101C, strain DUN1, stronger effect = lower value 0.215 and 0.164 | locus YDL108W, strain KIN28, stronger effect = lower value 0.392 | locus YDL132W, strain cdc53, stronger effect = lower value 0.234 | locus YDL214C, strain PRR2, stronger effect = lower value 0.224 | locus YDR052C, strain DBF4, stronger effect = lower value 0.302 | locus YDR054C, strain cdc34, stronger effect = lower value 0.233 | locus YDR150W, strain NUM1, stronger effect = lower value 0.397 | locus YDR226W, strain ADK1, stronger effect = lower value 0.278 | locus YDR477W, strain SNF1, stronger effect = lower value 0.146 | locus YEL061C, strain CIN8, stronger effect = lower value 0.146 | locus YER123W, strain YCK3, stronger effect = lower value 0.181 | locus YER133W, strain GLC7, stronger effect = lower value 0.135 | locus YFL009W, strain cdc4, stronger effect = lower value 0.17 | locus YFL029C, strain CAK1, stronger effect = lower value 0.16 | locus YFR003C, strain YPI1, stronger effect = lower value 0.405 | locus YFR019W, strain FAB1, stronger effect = lower value 0.376 | locus YFR028C, strain CDC14, stronger effect = lower value 0.226 | locus YGR040W, strain KSS1, stronger effect = lower value 0.135 | locus YGR052W, strain FMP48, stronger effect = lower value 0.15 | locus YGR078C, strain PAC10, stronger effect = lower value 0.213 | locus YGR092W, strain DBF2, stronger effect = lower value 0.198 | locus YHR030C, strain SLT2, stronger effect = lower value 0.0763 and 0.104 | locus YHR079C, strain IRE1, stronger effect = lower value 0.125 | locus YHR082C, strain KSP1, stronger effect = lower value 0.141 | locus YHR087W, strain rtc3, stronger effect = lower value 0.442 | locus YHR205W, strain SCH9, stronger effect = lower value 0.138 | locus YIL147C, strain SLN1, stronger effect = lower value 0.322 | locus YJL095W, strain BCK1, stronger effect = lower value 0.115 | locus YJL128C, strain PBS2, stronger effect = lower value 0.386 | locus YJL157C, strain FAR1, stronger effect = lower value 0.301 | locus YJR016C, strain ILV3, stronger effect = lower value 0.162 | locus YJR043C, strain POL32, stronger effect = lower value 0.245 | locus YJR066W, strain TOR1 (second series), stronger effect = lower value 0.192 | locus YJR066W, strain TOR1, stronger effect = lower value 0.125 | locus YJR075W, strain HOC1, stronger effect = lower value 0.298 | locus YKL048C, strain ELM1, stronger effect = lower value 0.285 | locus YKL067W, strain YNK1, stronger effect = lower value 0.279 | locus YKL101W, strain HSL1, stronger effect = lower value 0.251 | locus YKL190W, strain CNB1, stronger effect = lower value 0.0734 | locus YKL193C, strain SDS22, stronger effect = lower value 0.161 | locus YKL203C, strain TOR2, stronger effect = lower value 0.13 | locus YLR039C, strain RIC1, stronger effect = lower value 0.13 | locus YLR058C, strain SHM2 (second series), stronger effect = lower value 0.274 | locus YLR085C, strain ARP6, stronger effect = lower value 0.0695 | locus YLR113W, strain HOG1, stronger effect = lower value 0.15 | locus YLR133W, strain CKI1, stronger effect = lower value 0.27 | locus YLR262C, strain YPT6, stronger effect = lower value 0.12 | locus YLR403W, strain SFP1, stronger effect = lower value 0.0326 | locus YML070W, strain DAK1, stronger effect = lower value 0.211 | locus YML094W, strain GIM5, stronger effect = lower value 0.192 | locus YMR001C, strain CDC5, stronger effect = lower value 0.151 | locus YMR205C, strain PFK2 (second series), stronger effect = lower value 0.218 | locus YMR219W, strain ESC1, stronger effect = lower value 0.258 | locus YMR263W, strain SAP30, stronger effect = lower value 0.298 | locus YMR277W, strain FCP1, stronger effect = lower value 0.172 | locus YMR307W, strain GAS1, stronger effect = lower value 0.13 | locus YNL006W, strain LST8, stronger effect = lower value 0.2 | locus YNL020C, strain ARK1, stronger effect = lower value 0.257 | locus YNL153C, strain GIM3, stronger effect = lower value 0.239 | locus YNL161W, strain CBK1, stronger effect = lower value 0.211 | locus YNL183C, strain NPR1, stronger effect = lower value 0.115 | locus YNL207W, strain RIO2, stronger effect = lower value 0.195 | locus YNL222W, strain SSU72, stronger effect = lower value 0.225 | locus YNL298W, strain CLA4 (second series), stronger effect = lower value 0.0831 | locus YNL307C, strain MCK1 (second series), stronger effect = lower value 0.228 | locus YNL322C, strain KRE1, stronger effect = lower value 0.571 | locus YNR030W, strain Alg12, stronger effect = lower value 0.108 | locus YOL006C, strain TOP1, stronger effect = lower value 0.1 | locus YOL078W, strain AVO1, stronger effect = lower value 0.186 | locus YOL136C, strain PFK27, stronger effect = lower value 0.211 | locus YOR061W, strain CKA2, stronger effect = lower value 0.43 | locus YOR119C, strain RIO1, stronger effect = lower value 0.129 | locus YOR231W, strain MKK1, stronger effect = lower value 0.132 | locus YOR329C, strain SCD5, stronger effect = lower value 0.203 | locus YPL031C, strain PHO85, stronger effect = lower value 0.126 | locus YPL055C, strain LGE1, stronger effect = lower value 0.157 | locus YPL153C, strain RAD53, stronger effect = lower value 0.115 | locus YPL204W, strain HRR25, stronger effect = lower value 0.13 | locus YPL209C, strain IPL1, stronger effect = lower value 0.232 | locus YPL241C, strain CIN2, stronger effect = lower value 0.108 | locus YPL256C, strain CLN2, stronger effect = lower value 0.147 | locus YPR025C, strain CCL1, stronger effect = lower value 0.248 | locus YPR106W, strain ISR1, stronger effect = lower value 0.586 | locus YPR111W, strain DBF20, stronger effect = lower value 0.715 | locus YPR135W, strain CTF4, stronger effect = lower value 0.163 | strain NNK1, stronger effect = lower value 0.492 | strain TSCII, stronger effect = lower value 0.18
